About 7,900 targets were measured; listed, in parts, are those with a hit and a random draw of the rest. About 0.6% of all pairs of compound and target were hits.
Experiments:
Assay in all cases: log2 fold change, soluble protein after heating vs DMSO (PISA); higher = thermal stabilisation; K562 cells, 10 uM, 30 min; active = over 0.2 and 3.5 SD of the protein, either way, in both replicates (recomputed)
bafetinib = compound: Cc1ccc(NC(=O)c2ccc(CN3CC[C@H](N(C)C)C3)c(C(F)(F)F)c2)cc1Nc1nccc(-c2cncnc2)n1 [bafetinib]
Procedure, shortened: (§1)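 Values are thermal stability changes relative to control samples and are taken from duplicates. They are stated as log2 fold changes. Before quantification by TMTpro 16plex LC-MS/MS with equalised channel sums, K562 cells at 2×10^6 cells/mL were treated with 10 μM compound for 30 min, heated in aliquots for 3 min across 48°C-58°C, pooled, extracted in PBS with 0.5% NP-40 at 4°C, and centrifuged at 21,000xg for 90 min to give the soluble supernatant.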

[1] = compound: Cc1cccc(CC(=O)N2CCc3c2ccc(-c2cn(C)c4ncnc(N)c24)c3F)n1
Procedure, shortened: as §1

nilotinib = compound: Cc1cn(-c2cc(NC(=O)c3ccc(C)c(Nc4nccc(-c5cccnc5)n4)c3)cc(C(F)(F)F)c2)cn1 [nilotinib]
Procedure, shortened: as §1

[2] = compound: Cc1nc(Nc2n[nH]c3c2CN(C(=O)N[C@H](CN(C)C)c2ccccc2)C3(C)C)c2sccc2n1
Procedure, shortened: as §1

dasatinib = compound: Cc1nc(Nc2ncc(C(=O)Nc3c(C)cccc3Cl)s2)cc(N2CCN(CCO)CC2)n1 [dasatinib]
Procedure, shortened: as §1

[3] = compound: Cc1ncc(-c2ccnc(Nc3ccc(S(C)(=O)=O)cc3)n2)n1C(C)C
Procedure, shortened: as §1

[4] = compound: Cn1cc(-c2ccc3c(c2)CCN3C(=O)Cc2cccc(C(F)(F)F)c2)c2c(N)ncnc21
Procedure, shortened: as §1

[5] = compound: Cn1cc(-c2ccc3nnc(C(F)(F)c4ccc5ncccc5c4)n3n2)cn1
Procedure, shortened: as §1

tipifarnib = compound: Cn1cncc1[C@@](N)(c1ccc(Cl)cc1)c1ccc2c(c1)c(-c1cccc(Cl)c1)cc(=O)n2C [tipifarnib]
Procedure, shortened: as §1

mubritinib = compound: FC(F)(F)c1ccc(/C=C/c2nc(COc3ccc(CCCCn4ccnn4)cc3)co2)cc1 [mubritinib]
Procedure, shortened: as §1

Measured: log2 fold change

LMBRD2 (UniProt Q68DH5)
inactive: bafetinib -0.142 | [1] -0.006 | nilotinib -0.048 | [2] 0.041 | dasatinib 0.019 | [3] -0.028 | [4] -0.03 | [5] 0.043 | tipifarnib 0.189 | mubritinib -0.007

INTS7 (UniProt Q9NVH2)
inactive: bafetinib 0.02 | [1] 0.033 | nilotinib -0.054 | [2] -0.025 | dasatinib -0.109 | [3] 0.114 | [4] -0.021 | [5] 0.017 | tipifarnib -0.132 | mubritinib -0.123

ILF2 (UniProt Q12905)
inactive: bafetinib 0.093 | [1] -0.012 | nilotinib -0.011 | [2] 0.251 | dasatinib 0.121 | [3] 0.3 | [4] -0.151 | [5] -0.084 | tipifarnib 0.006 | mubritinib -0.071

MAP2K1 (UniProt Q02750)
Chain of UniProt Q02750 (Q02750 whole entry, looked up): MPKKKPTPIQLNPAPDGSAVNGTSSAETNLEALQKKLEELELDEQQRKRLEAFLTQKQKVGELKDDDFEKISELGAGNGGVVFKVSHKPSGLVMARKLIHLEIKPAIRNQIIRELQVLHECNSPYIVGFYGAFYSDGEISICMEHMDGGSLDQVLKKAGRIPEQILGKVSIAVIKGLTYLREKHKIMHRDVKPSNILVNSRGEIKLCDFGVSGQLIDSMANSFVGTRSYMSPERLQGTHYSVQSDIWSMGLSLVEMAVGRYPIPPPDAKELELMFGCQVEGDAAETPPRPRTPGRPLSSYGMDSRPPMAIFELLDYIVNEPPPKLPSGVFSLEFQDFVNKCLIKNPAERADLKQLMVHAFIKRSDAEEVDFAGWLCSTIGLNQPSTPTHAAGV
inactive: bafetinib -0.026 | [1] -0.039 | nilotinib -0.015 | [2] -0.052 | dasatinib -0.063 | [3] 0.008 | [4] 0.023 | [5] 0.021 | tipifarnib -0.024 | mubritinib 0.015

KIF1B isoform 4 (UniProt O60333)
inactive: bafetinib -0.056 | [1] -0.004 | nilotinib 0.01 | [2] 0.073 | dasatinib -0.066 | [3] -0.064 | [4] -0.044 | [5] 0.033 | tipifarnib -0.004 | mubritinib -0.004

KPNA4 (UniProt O00629)
inactive: bafetinib -0.111 | [1] 0.021 | nilotinib 0.04 | [2] -0.155 | dasatinib -0.017 | [3] -0.033 | [4] 0.021 | [5] 0.032 | tipifarnib -0.004 | mubritinib 0.093

LEMD3 (UniProt Q9Y2U8)
inactive: bafetinib -0.171 | [1] -0.114 | nilotinib -0.127 | [2] -0.026 | dasatinib -0.106 | [3] 0.037 | [4] 0.163 | [5] 0.049 | tipifarnib -0.008 | mubritinib 0.001

ILKAP (UniProt Q9H0C8)
Chain of UniProt Q9H0C8 (Q9H0C8 whole entry, looked up): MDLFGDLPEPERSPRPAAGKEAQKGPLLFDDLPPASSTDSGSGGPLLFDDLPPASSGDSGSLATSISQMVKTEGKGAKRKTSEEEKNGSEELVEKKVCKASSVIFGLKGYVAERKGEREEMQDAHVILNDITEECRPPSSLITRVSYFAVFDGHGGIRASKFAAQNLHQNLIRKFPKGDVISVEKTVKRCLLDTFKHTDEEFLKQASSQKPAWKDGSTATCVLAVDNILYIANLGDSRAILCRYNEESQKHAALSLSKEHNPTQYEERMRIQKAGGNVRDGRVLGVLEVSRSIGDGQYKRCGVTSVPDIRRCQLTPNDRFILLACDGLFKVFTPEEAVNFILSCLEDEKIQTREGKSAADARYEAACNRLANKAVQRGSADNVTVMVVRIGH
inactive: bafetinib 0.028 | [1] 0.079 | nilotinib 0.052 | [2] -0.117 | dasatinib -0.208 | [3] 0.02 | [4] 0.036 | [5] 0.045 | tipifarnib -0.093 | mubritinib 0.137

KEAP1 (UniProt Q14145)
Chain of UniProt Q14145 (Q14145 whole entry, looked up): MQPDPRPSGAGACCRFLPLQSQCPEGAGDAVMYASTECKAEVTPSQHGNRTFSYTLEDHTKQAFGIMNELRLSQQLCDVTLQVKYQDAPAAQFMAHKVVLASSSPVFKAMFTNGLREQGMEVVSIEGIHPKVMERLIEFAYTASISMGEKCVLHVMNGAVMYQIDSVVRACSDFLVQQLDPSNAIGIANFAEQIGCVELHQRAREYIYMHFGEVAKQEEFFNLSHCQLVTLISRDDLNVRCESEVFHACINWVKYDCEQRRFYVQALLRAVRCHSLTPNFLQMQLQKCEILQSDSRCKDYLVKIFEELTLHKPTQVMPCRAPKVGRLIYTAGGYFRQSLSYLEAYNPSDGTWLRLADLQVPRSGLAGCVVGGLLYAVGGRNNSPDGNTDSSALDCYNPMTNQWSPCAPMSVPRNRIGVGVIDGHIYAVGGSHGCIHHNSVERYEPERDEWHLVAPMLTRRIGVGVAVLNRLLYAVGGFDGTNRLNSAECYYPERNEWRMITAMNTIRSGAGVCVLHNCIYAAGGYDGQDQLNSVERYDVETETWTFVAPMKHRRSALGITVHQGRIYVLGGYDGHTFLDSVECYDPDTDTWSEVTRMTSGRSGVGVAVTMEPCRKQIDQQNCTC
inactive: bafetinib -0.057 | [1] 0.032 | nilotinib -0.108 | [2] -0.108 | dasatinib -0.027 | [3] 0.021 | [4] -0.085 | [5] -0.07 | tipifarnib -0.047 | mubritinib 0.037

KHDC4 (UniProt Q7Z7F0)
inactive: bafetinib -0.051 | [1] 0.057 | nilotinib 0.063 | [2] -0.054 | dasatinib -0.009 | [3] -0.053 | [4] -0.006 | [5] -0.053 | tipifarnib -0.133 | mubritinib 0.004

MAST4 (UniProt O15021)
active: [2] -0.757
inactive: bafetinib -0.029 | [1] 0.034 | nilotinib -0.073 | dasatinib -0.112 | [3] -0.004 | [4] 0.131 | [5] 0.09 | tipifarnib -0.087 | mubritinib -0.003

MAPKAPK2 (UniProt P49137)
Chain of UniProt P49137 (P49137 whole entry, looked up): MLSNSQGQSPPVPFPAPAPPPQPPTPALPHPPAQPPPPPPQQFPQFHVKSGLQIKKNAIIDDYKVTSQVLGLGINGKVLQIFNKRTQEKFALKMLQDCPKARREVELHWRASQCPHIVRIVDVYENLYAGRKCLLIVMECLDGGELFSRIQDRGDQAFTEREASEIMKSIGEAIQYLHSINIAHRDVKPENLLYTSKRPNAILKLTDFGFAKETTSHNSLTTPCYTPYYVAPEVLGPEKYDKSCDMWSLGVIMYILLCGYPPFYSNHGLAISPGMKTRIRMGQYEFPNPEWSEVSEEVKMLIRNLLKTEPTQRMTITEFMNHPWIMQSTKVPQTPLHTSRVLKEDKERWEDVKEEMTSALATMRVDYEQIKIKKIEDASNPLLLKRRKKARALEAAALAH
inactive: bafetinib 0.125 | [1] 0.017 | nilotinib 0.145 | [2] 0.045 | dasatinib -0.086 | [3] -0.011 | [4] -0.014 | [5] -0.022 | tipifarnib -0.022 | mubritinib -0.009

KPNB1 (UniProt Q14974)
inactive: bafetinib 0.029 | [1] 0.029 | nilotinib -0.129 | [2] -0.09 | dasatinib -0.072 | [3] -0.018 | [4] -0.09 | [5] -0.045 | tipifarnib -0.12 | mubritinib 0.019

KIF2C (UniProt Q99661)
Chain of UniProt Q99661 (Q99661 whole entry, looked up): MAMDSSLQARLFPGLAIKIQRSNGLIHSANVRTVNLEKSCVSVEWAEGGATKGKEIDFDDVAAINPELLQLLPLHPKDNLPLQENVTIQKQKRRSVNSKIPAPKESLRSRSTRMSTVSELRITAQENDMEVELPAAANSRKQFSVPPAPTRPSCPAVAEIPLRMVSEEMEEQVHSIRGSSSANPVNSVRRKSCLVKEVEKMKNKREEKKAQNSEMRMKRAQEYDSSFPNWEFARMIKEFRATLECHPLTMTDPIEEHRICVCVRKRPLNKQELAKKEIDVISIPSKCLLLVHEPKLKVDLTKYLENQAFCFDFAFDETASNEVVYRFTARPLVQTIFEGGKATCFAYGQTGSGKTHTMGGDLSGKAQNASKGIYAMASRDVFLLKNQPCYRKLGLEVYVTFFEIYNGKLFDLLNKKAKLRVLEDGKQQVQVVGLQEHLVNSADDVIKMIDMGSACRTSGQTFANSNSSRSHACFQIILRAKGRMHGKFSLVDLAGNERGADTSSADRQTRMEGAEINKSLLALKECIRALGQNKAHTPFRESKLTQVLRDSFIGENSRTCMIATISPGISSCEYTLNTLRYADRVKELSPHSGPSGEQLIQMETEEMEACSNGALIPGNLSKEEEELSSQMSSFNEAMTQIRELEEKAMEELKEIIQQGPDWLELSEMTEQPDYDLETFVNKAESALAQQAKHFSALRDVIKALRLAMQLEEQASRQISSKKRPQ
inactive: bafetinib 0.1 | [1] 0.122 | nilotinib -0.082 | [2] -0.054 | dasatinib -0.15 | [3] 0.032 | [4] 0.053 | [5] 0.039 | tipifarnib -0.103 | mubritinib 0.081

LPCAT3 (UniProt Q6P1A2)
inactive: bafetinib 0.108 | [1] 0.063 | nilotinib 0.044 | [2] 0 | dasatinib 0.051 | [4] 0.153 | [5] -0.015 | tipifarnib -0.216 | mubritinib 0.034
active: [3] 0.363

KLHDC4 (UniProt Q8TBB5)
inactive: bafetinib 0.012 | [1] -0.018 | nilotinib 0 | [2] -0.067 | dasatinib 0.107 | [3] 0.156 | [4] -0.175 | [5] -0.23 | tipifarnib 0.106 | mubritinib -0.333

MIEF1 (UniProt Q9NQG6)
inactive: bafetinib -0.133 | [1] 0.006 | nilotinib 0.022 | [2] -0.04 | dasatinib -0.028 | [3] 0.145 | [4] 0.09 | [5] 0.064 | tipifarnib -0.039 | mubritinib -0.029

KRAS isoform 2 (UniProt P01116)
Chain of UniProt P01116 (P01116 whole entry, looked up): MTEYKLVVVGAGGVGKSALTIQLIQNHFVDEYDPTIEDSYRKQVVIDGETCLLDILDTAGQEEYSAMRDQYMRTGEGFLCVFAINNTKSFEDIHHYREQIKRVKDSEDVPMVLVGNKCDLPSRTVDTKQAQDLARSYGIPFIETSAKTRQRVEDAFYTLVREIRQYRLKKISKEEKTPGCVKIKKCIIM
inactive: bafetinib 0.008 | [1] -0.115 | nilotinib -0.123 | [2] 0.074 | dasatinib -0.018 | [3] -0.041 | [4] 0.064 | [5] -0.08 | tipifarnib 0.087 | mubritinib 0.041

IGFBP2 (UniProt P18065)
Chain of UniProt P18065 (P18065 whole entry, looked up): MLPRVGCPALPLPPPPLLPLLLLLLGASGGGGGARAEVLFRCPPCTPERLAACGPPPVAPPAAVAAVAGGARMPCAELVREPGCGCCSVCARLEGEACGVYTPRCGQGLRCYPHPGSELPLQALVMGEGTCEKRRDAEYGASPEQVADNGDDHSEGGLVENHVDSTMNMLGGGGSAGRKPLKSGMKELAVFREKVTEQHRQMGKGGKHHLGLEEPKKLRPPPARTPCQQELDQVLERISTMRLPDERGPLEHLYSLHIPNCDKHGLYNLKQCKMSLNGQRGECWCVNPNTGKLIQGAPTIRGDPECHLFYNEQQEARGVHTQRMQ
inactive: bafetinib -0.512 | [1] 0.026 | nilotinib -0.034 | [2] 0.142 | dasatinib -0.1 | [3] 0.17 | [4] 0.17 | [5] -0.095 | tipifarnib -0.1 | mubritinib -0.135

LRRFIP1 (UniProt Q32MZ4)
Chain of UniProt Q32MZ4 (Q32MZ4 whole entry, looked up): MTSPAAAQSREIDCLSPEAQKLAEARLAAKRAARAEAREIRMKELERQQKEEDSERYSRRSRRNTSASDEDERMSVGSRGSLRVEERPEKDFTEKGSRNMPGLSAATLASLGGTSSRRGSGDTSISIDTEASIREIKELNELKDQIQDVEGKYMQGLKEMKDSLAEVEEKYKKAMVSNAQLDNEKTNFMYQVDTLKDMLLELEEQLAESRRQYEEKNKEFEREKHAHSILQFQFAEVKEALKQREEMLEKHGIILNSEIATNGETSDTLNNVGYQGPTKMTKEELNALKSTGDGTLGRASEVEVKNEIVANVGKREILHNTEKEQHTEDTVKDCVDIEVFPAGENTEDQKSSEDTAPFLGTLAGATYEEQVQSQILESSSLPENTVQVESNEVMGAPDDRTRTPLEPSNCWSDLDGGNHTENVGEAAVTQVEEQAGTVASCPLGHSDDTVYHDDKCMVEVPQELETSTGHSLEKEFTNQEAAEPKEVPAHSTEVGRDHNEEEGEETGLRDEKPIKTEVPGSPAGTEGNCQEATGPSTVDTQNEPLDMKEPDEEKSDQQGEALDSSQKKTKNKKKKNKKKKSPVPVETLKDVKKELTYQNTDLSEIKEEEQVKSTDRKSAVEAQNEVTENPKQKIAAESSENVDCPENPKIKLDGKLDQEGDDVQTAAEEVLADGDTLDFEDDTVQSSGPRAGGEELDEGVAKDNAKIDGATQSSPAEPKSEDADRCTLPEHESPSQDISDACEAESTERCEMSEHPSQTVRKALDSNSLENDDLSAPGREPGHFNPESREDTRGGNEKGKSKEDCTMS
inactive: bafetinib -0.034 | [1] -0.043 | nilotinib 0.008 | [2] 0.002 | dasatinib 0.038 | [3] -0.016 | [4] 0.024 | [5] 0.013 | tipifarnib 0.016 | mubritinib 0.035

KIF11 (UniProt P52732)
inactive: bafetinib 0.043 | [1] 0.044 | nilotinib -0.057 | [2] -0.031 | dasatinib -0.075 | [3] 0.088 | [4] -0.06 | [5] -0.002 | tipifarnib -0.078 | mubritinib -0.025

MDN1 (UniProt Q9NU22)
inactive: bafetinib -0.094 | [1] 0 | nilotinib -0.15 | [2] -0.195 | dasatinib -0.245 | [3] -0.089 | [4] 0.02 | [5] 0.011 | tipifarnib -0.052 | mubritinib -0.089

KIF21A isoform 4 (UniProt Q7Z4S6)
inactive: bafetinib 0.051 | [1] 0.079 | nilotinib -0.104 | [2] 0.083 | dasatinib -0.193 | [3] 0.037 | [4] -0.066 | [5] -0.073 | tipifarnib -0.039 | mubritinib 0.11

ME2 (UniProt P23368)
inactive: bafetinib -0.012 | [1] -0.087 | nilotinib 0.138 | [2] 0.029 | dasatinib -0.052 | [3] -0.015 | [4] -0.076 | [5] 0.001 | tipifarnib 0.107 | mubritinib -0.074

IRF3 (UniProt Q14653)
Chain of UniProt Q14653 (Q14653 whole entry, looked up): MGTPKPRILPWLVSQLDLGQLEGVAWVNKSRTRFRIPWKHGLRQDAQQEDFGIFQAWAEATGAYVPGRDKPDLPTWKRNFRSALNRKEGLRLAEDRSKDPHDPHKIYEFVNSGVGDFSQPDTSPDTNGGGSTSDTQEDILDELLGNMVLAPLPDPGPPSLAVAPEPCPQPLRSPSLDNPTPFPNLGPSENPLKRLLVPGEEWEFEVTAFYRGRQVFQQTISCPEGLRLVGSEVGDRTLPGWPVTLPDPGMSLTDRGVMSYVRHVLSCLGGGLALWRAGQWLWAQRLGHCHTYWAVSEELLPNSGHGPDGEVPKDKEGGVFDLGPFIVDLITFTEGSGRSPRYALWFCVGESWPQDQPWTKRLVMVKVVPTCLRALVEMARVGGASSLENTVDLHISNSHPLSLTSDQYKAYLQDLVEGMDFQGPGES
inactive: bafetinib 0.033 | [1] 0.023 | nilotinib 0.066 | [2] -0.191 | dasatinib -0.1 | [3] -0.04 | [4] 0.106 | [5] 0.005 | tipifarnib -0.023 | mubritinib 0.039

KLC2 (UniProt Q9H0B6)
Chain of UniProt Q9H0B6 (Q9H0B6 whole entry, looked up): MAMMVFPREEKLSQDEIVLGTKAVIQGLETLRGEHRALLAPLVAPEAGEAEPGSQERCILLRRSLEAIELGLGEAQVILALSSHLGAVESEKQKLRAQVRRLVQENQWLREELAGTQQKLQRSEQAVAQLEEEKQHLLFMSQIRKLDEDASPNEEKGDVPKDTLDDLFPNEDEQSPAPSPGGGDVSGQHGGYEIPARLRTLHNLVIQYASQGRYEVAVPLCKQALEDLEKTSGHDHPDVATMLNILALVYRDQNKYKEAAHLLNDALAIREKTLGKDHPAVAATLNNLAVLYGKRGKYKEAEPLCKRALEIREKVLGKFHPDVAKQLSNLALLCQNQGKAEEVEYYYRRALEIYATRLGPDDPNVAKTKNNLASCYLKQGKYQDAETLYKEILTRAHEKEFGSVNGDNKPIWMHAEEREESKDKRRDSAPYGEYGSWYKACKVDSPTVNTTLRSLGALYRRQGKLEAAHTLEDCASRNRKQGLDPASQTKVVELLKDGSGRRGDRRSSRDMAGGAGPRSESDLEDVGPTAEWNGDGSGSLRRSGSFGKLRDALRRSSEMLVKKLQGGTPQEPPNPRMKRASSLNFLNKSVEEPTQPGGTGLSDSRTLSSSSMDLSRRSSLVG
inactive: bafetinib 0.013 | [1] 0.018 | nilotinib -0.049 | dasatinib -0.07 | [3] 0.025 | [4] 0.05 | [5] 0.046 | tipifarnib 0.031 | mubritinib 0.009
active: [2] -0.388

KCTD2 (UniProt Q14681)
active: [1] -0.845
inactive: bafetinib -0.23 | nilotinib -0.144 | [2] 0.012 | dasatinib 0.146 | [3] -0.076 | [4] -0.102 | [5] -0.015 | tipifarnib 0.308 | mubritinib 0.113

MAPK12 (UniProt P53778)
inactive: bafetinib -0.037 | [1] 0.008 | nilotinib -0.054 | [2] -0.254 | dasatinib -0.079 | [3] -0.035 | [5] -0.077 | tipifarnib -0.007 | mubritinib 0.061
active: [4] 0.34

KHDRBS1 (UniProt Q07666)
inactive: bafetinib 0.041 | [1] 0.007 | nilotinib 0.035 | [2] 0.02 | dasatinib 0.012 | [3] 0.07 | [4] 0.025 | [5] -0.024 | tipifarnib 0.017 | mubritinib 0.021

Source: the supplement of paper PMC10849652
